Sampled rows, rich in hits. Any-hit rate of the full collection: about 5.2%.
NadD block – inhibitors of S. aureus NadD, primary screen, biochemical, colorimetric, uHTS | Nicotinate-nucleotide adenylyltransferase NadD (Staphylococcus aureus N315) | purified NadD enzyme, colorimetric absorbance read-out | inhibition, % at 20 µM | 360,000 compounds, 0.78% hits | AID 602399, 2012; in the data active = inhibition above about 26%
GRIN3A LBD mod – binders of NR3A ligand-binding domain, primary screen, biophysical, differential scanning fluorimetry, uHTS; Tm shift relative to glycine control, % at 25 µM; AID 1259313, 2017; 340,000 compounds, 2.5% hits; NR3A LBD differential scanning fluorimetry, Tm shift; 0% = protein alone, 100% = glycine-bound protein;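 active = melting temperature shift of at least 10% of the positive control shift, at one fixed dose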
SMARCA2 activ – SMARCA2 (BRM) function activators, primary screen, cell-based, luminescence, high throughput | MG213 cells, MMTV-luciferase reporter, dexamethasone, overnight | activation, % at 9.1 µM | 370,000 compounds, 1% hits | AID 652017, 2013; in the data active = activation above about 7.8%;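 note: 0% = vehicle wells and 100% = reference activator wells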
SKN-1 block – suppressors of acrylamide-induced Pgst-4::GFP reporter in worms, primary screen, SKN-1 inhibitor project, whole organism, uHTS, GFP/RFP fluorescence ratio, strain VP596; AID 624304, 2012; 360,000 compounds, 0.49% hits; C. elegans VP596 Pgst-4::GFP/RFP ratio, 24 h; inhibition, % at 21.8 µM;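 active = interference check ratio from 0.5 to 1.5 plus GFP to RFP signal ratio inhibition reaching or exceeding a fixed threshold, cut at about 30% in these data, passing the limit was not always enough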
esBAF inh – Bmi1 luciferase reporter increase in mESCs, primary screen, esBAF inhibitor project, mouse ES cells, Bmi1 luciferase knock-in, single point | reporter increase, % at 12.5 µM | 24 h; 100% = twice the neutral-well signal | AID 602393, 2012 | 350,000 compounds, 2% hits; in the data active = activation above about 40%;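 note: 0% = median of the plate's neutral control wells and 100% = double that signal; a rise in the Bmi1 reporter signal indicates esBAF inhibition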
Vif imaging – HIV Vif self-association inhibitors, primary screen, imaging, HEK293T, single point | HEK293T cells, Vif self-association by quenched fluorescence, 24 h | inhibition, % at 7.49 µM | 340,000 compounds, 0.35% hits | AID 602346, 2012; in the data active = inhibition above about 50%, passing the limit was not always enough
* marks the source's active call; other numbers are inactive results; ! = repeats disagree.

How did CN1C(=O)c2cc(NC(=O)Nc3ccccc3Cl)ccc2OC[C@H]2O[C@H](CC(=O)NCCCN3CCOCC3)CC[C@@H]21 do in these assays?
esBAF inh: 3

What do the screens show for `Fc1ccc(-c2nnc(Cc3ccc(Cl)cc3)o2)cc1`?
NadD block: -9; GRIN3A LBD mod: 0; SMARCA2 activ: 0; SKN-1 block: 44*; esBAF inh: inconclusive; Vif imaging: -4

What do the screens show for `CCc1c(C)nc2cc(-c3cccc(Br)c3)[nH]n2c1=O`?
NadD block: -5; GRIN3A LBD mod: 0; SMARCA2 activ: 2; SKN-1 block: -4; esBAF inh: 56*; Vif imaging: -3

Results for O=C(CSc1nc(-c2ccccc2)nc2ccc(F)cc12)Nc1ccc(C(=O)O)cc1 ?
NadD block: 11; GRIN3A LBD mod: 16*; SMARCA2 activ: -1; SKN-1 block: 7; Vif imaging: -1

What do the screens show for `Cc1c(CCOC(=O)C23CC4(C)CC(C)(CC(C)(C4)C2)C3)sc[n+]1CC(=O)c1ccccc1`?
NadD block: 16; GRIN3A LBD mod: -6; SMARCA2 activ: -1; SKN-1 block: 38*; Vif imaging: -8

What do the screens show for `Cc1ccccc1CN1CCNC(=O)C1CC(=O)NC1CCCCCCC1` (stereo not given)?
NadD block: 10; GRIN3A LBD mod: -4; SMARCA2 activ: -1; SKN-1 block: 1; esBAF inh: 4; Vif imaging: 5

How did C[C@@H](CO)NC(=O)c1ccc2c3n(nc2c1)-c1ccccc1CO3 do in these assays?
NadD block: -2; GRIN3A LBD mod: 3; SMARCA2 activ: 7; SKN-1 block: 1; esBAF inh: -47; Vif imaging: 1

Results for O=C(Nc1cccc(Cl)c1)NC1CCCCC1 ?
NadD block: 2; GRIN3A LBD mod: -8; SMARCA2 activ: 3; SKN-1 block: 14; Vif imaging: -1

Results for COc1ccc(-c2oc3ccccc3c2C(=O)OCc2ccc(O)cc2)cc1 ?
NadD block: -6; GRIN3A LBD mod: -16; SMARCA2 activ: 7; SKN-1 block: 10; esBAF inh: 45*; Vif imaging: 25

How did COc1ccc(/C=C/c2ccc3ccccc3[n+]2C)cc1OC do in these assays?
NadD block: 18; GRIN3A LBD mod: 2; SKN-1 block: -2; esBAF inh: 55*; Vif imaging: 2

How did COc1cc(/C=C2/SC(=Nc3ccc(O)cc3)NC2=O)ccc1O do in these assays?
NadD block: -7; GRIN3A LBD mod: 27*; SMARCA2 activ: 5; SKN-1 block: 0; Vif imaging: -1

Results for Cc1cc(NC(=O)CSc2nnc(-c3ccncc3)n2-c2ccc(F)cc2)no1 ?
NadD block: -7; GRIN3A LBD mod: -2; SMARCA2 activ: -1; SKN-1 block: 42*; Vif imaging: 2

What do the screens show for `COC(=O)c1nccnc1N`?
NadD block: 1; GRIN3A LBD mod: 14*; SMARCA2 activ: -3; SKN-1 block: 5; Vif imaging: -3

How did CCCC(C(=O)O)N1C(=O)/C(=C2\C(=O)N(C)c3ccccc32)SC1=S (stereo not given) do in these assays?
NadD block: 3; GRIN3A LBD mod: 27*; SMARCA2 activ: -2; SKN-1 block: 14; Vif imaging: 2

How did O=C(COc1ccc(Cl)cc1Cl)NN1C(=O)/C(=C\c2ccc(Cl)cc2)SC1=S do in these assays?
NadD block: 33*; GRIN3A LBD mod: 2; SMARCA2 activ: 1; SKN-1 block: 0; Vif imaging: -4

Results for C[C@H]1CN([C@@H](C)CO)S(=O)(=O)c2ccc(C3=CCCC3)cc2O[C@H]1CN(C)Cc1ccncc1 ?
esBAF inh: -4

What do the screens show for `CCCOc1ccc(NC(=O)CC2Nc3ccccc3NC2=O)cc1` (stereo not given)?
NadD block: 0; GRIN3A LBD mod: -6; SMARCA2 activ: -1; SKN-1 block: 6; esBAF inh: 16; Vif imaging: 25

How did O=C(CSc1nc(-c2ccccc2)nc2ccc(F)cc12)Nc1cccc(C(=O)O)c1 do in these assays?
NadD block: 12; GRIN3A LBD mod: 12*; SMARCA2 activ: -3; SKN-1 block: -1; esBAF inh: 1; Vif imaging: -3

Results for CCOC(=O)c1[nH]c(C)c(C(=O)OCc2ccc(C)cc2)c1C ?
NadD block: 6; GRIN3A LBD mod: 3; SMARCA2 activ: 4; SKN-1 block: 8; esBAF inh: -6; Vif imaging: -7

What do the screens show for `CO[C@@H]1CN(C)C(=O)c2ccc(NS(=O)(=O)c3ccc(F)cc3)cc2OC[C@@H](C)NC[C@@H]1C`?
esBAF inh: -3

Results for C[C@@H]1CN([C@@H](C)CO)C(=O)Cc2cc(NC(=O)CCN3CCOCC3)ccc2O[C@H]1CN(C)CC1CCCCC1 ?
esBAF inh: -5

Results for COCCn1c(SCC(=O)Nc2cccnc2Cl)nc2cc(Cl)ccc2c1=O ?
NadD block: -4; GRIN3A LBD mod: 0; SMARCA2 activ: -4; SKN-1 block: -5; esBAF inh: -5; Vif imaging: -1

What do the screens show for `CCCCOc1ccc(CSc2ncn[nH]2)cc1`?
NadD block: 0; GRIN3A LBD mod: 0; SMARCA2 activ: 1; SKN-1 block: 2; esBAF inh: 33; Vif imaging: 3

How did C[C@@H]1CCCCO[C@H](CN(C)C(=O)C2CCCCC2)[C@H](C)CN([C@@H](C)CO)C(=O)c2cc(NC(=O)CCC(F)(F)F)ccc2O1 do in these assays?
esBAF inh: 5

How did CCC(=O)N1C[C@@H]2[C@H](c3ccccc31)[C@H](CO)N2Cc1ccccc1F do in these assays?
esBAF inh: -2

What do the screens show for `O=C(NC1CCCC1)[C@H]1[C@H](CO)[C@H]2Cn3c(cccc3=O)[C@@H]1N2CC1CCCC1`?
esBAF inh: 6

How did COCCNC(=O)C[C@H]1CC[C@@H]2[C@H](COc3ccc(NC(C)=O)cc3C(=O)N2C)O1 do in these assays?
esBAF inh: -5

Results for COCC#Cc1cnc2c(c1)C(=O)N([C@H](C)CO)C[C@H](C)[C@@H](CN(C)C(C)=O)O2 ?
esBAF inh: 3

How did O=C1C2C3C=CC(C3)C2C(=O)N1Cc1cccnc1 (stereo not given) do in these assays?
NadD block: -2; GRIN3A LBD mod: -1; SMARCA2 activ: -4; SKN-1 block: -9; Vif imaging: -6

Assay outcomes deposited in PubChem by several laboratories.
